In the library only some 1.3% were active in any assay of this set; here they are far more common.
C-LANA FP = inhibitors of KSHV C-LANA binding to DNA, primary screen, biochemical, fluorescence polarization, FAM-LBS DNA, MBP-C-LANA, single point; Kaposi's sarcoma herpesvirus LANA C-terminal domain (residues 932-1162) DNA binding; inhibition, % at 9 µM; actives 0.078% (n = 340,000); AID 504423, 2011;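 active = highest replicate inhibition at or above 60% at 9 µM, even if other replicates fall short; inactive = all replicates below 60% inhibition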;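 also: 0% = neutral control wells and 100% = 4 µM acridine orange control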
RTF Ca sens act = cardiac RTF calcium sensitivity activators, primary screen, biochemical, IANBD-TnC fluorescence, EC20 calcium; Troponin I, cardiac muscle (Homo sapiens) + Troponin T, cardiac muscle (Homo sapiens) + …; IANBD-labeled TnC RTF fluorescence at EC20 calcium; 0% EC20 calcium, 100% full calcium; activation, % at 7.2 µM; actives 0.24% (n = 340,000); AID 493008, 2010;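 active = activation above the mean over all tested compounds plus 3 SD, cut at about 30% in these data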;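 also: rise in fluorescence read as greater calcium sensitivity of cardiac thin filaments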
Keap1 Nrf2 FP = Keap1-Nrf2 protein-protein interaction inhibitors, primary screen, biochemical, fluorescence polarization, single point; Kelch-like ECH-associated protein 1 (Homo sapiens), Q14145; Keap1 Kelch-Nrf2 peptide fluorescence polarization, 1536-well; inhibition, % at 9.4 µM; actives 0.15% (n = 340,000); AID 504523, 2011; in the data active = inhibition above about 12%; inconclusive = no clear call, values can overlap the other calls; inactive = below about 7.3%;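 also: human Keap1 Kelch domain with fluorescein labeled Nrf2 9mer peptide probe; 0% = neutral control wells and 100% = peptide positive control; higher means more block of Keap1 binding to Nrf2 peptide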
Target sequence (Q14145 whole entry, looked up, the tested form may be a part): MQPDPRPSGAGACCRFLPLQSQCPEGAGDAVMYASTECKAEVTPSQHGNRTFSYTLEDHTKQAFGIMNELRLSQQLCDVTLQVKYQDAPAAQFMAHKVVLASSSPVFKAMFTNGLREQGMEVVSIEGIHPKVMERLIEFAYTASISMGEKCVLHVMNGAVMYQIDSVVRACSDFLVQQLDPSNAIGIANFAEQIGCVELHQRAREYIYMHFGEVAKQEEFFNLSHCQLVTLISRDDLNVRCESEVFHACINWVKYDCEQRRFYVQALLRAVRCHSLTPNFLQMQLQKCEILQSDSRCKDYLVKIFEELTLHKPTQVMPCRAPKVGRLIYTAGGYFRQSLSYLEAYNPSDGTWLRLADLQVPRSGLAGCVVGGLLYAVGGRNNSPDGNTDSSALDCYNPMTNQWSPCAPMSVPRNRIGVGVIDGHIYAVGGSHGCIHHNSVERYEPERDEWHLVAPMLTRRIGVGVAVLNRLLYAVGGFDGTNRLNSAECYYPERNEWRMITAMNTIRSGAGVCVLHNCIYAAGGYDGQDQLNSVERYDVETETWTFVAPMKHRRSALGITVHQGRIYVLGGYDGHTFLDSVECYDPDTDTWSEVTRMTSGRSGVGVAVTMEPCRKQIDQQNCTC
CRFBP-R2 agonist = agonists of CRF-BP/CRF-R2 complex, primary screen, cell-based, HEK293, calcium dye fluorescence, uHTS; CRF-binding protein / CRF receptor 2 complex (human); calcium dye fluorescence (FLIPR); percent of saturating CRF peptide response; activation, % at 13.2 µM; actives 0.46% (n = 350,000); AID 588473, 2011;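 active = activation of at least 50%, plus an integration ratio under a set limit after plate pattern correction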;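 also: plate controls were neutral control wells without compound for no effect and CRF at EC100 for full effect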
Cardiac RTF inh = cardiac RTF calcium sensitivity inhibitors, primary screen, biochemical, IANBD-TnC fluorescence, EC70 calcium; IANBD-labeled cardiac RTF, Ca2+ fluorescence; inhibition, % at 7.15 µM; actives 0.12% (n = 340,000);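 active = inhibition above the mean inhibition of all tested compounds plus 3 SD, cut at about 17% in these data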;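 also: assay run at fixed EC70 calcium of 1.6 mM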
CRFR2-BP antag = antagonists of CRF-BP/CRF-R2 complex, primary screen, cell-based, HEK293, calcium dye fluorescence, uHTS; CRF-induced calcium fluorescence; actives 0.59% (n = 350,000); inhibition, % at 11.8 µM; AID 588475, 2011;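 active = inhibition of the ligand-induced calcium signal above about 50% at the single tested concentration, limit read from the data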
* hit, by the source's call; i = inactive; u = inconclusive; x = not tested or not shown.

SMILES	C-LANA FP	RTF Ca sens act	Keap1 Nrf2 FP	CRFBP-R2 agonist	Cardiac RTF inh	CRFR2-BP antag
O=C(CN(Cc1ccccc1)C(=O)CNS(=O)(=O)c1ccc(F)cc1)NCC1CCCO1 (centres undefined)	-0.1	6.8	-5.8	-0.7	-8.4	7.0
Cc1nc2sccn2c(=O)c1S(=O)(=O)Nc1cccc(Cl)c1C	-1.5	-4.7	0.9	57.3*	2.4	-25.5
CC(C)(C)[C@H]1COC(=O)[C@H](NC(=O)OCC2c3ccccc3-c3ccccc32)C/C=C\C[C@@H](CC(=O)N(CCO)Cc2ccccc2)C(=O)N1	-4.1	-6.0	-1.4	-2.2	-5.0	3.0
OCC(Cc1ccc2c(c1)OCO2)C(CO)Cc1ccc2c(c1)OCO2 (centres undefined)	0.0	-1.5	0.3	4.5	0.9	8.4
CC(=NNC(=O)c1ccncc1)c1ccccc1Cl	1.4	-0.3	-1.4	-2.7	-7.8	0.6
O=c1cc(-c2ccccc2Cl)oc2cccc(O)c12	-0.4	5.4	-6.9	-0.6	1.9	2.1
C[n+]1c(-c2ccccc2)sc([S-])c1-c1ccccc1	x	x	x	0.1	x	8.5
COc1ccc(C(=O)c2sc3nc(-c4ccccc4)ccc3c2N)cc1	2.6	18.6	-8.2	82.9*	-50.4	-126.2
COc1cnc(-c2ccccn2)nc1Sc1cccc(Cl)c1	-1.1	1.4	-2.7	-2.4	-2.8	-9.9
O=C(CCl)N1c2ccccc2Oc2ccc3ccccc3c21	6.0	225.6*	-2.1	40.7	-295.2	-88.2
COCCCNC(=O)C[C@H]1C[C@H](C(=O)N2CCOCC2)[C@@]2(CCC3CCCC3)c3[nH]c4ccc(Cl)cc4c3CCN2C1=O	-0.6	-5.0	-4.5	21.8	-0.1	-8.2
O=C(O)c1ccccc1C(=O)Nc1ccc(Oc2ccc3ccccc3c2)cc1	-0.5	0.8	-1.0	-2.2	5.3	-12.2
Cc1ccc(C)c(NC(=S)NCCCN2CCOCC2)c1	-1.5	-0.1	-1.1	6.3	-0.8	125.5*
CC(=O)c1cccc(NC(=O)C2CCCN2S(=O)(=O)c2ccccc2C(F)(F)F)c1 (centres undefined)	x	x	x	-0.9	x	18.7
O=C(NCc1cccnc1)C1CCN(S(=O)(=O)c2cccc(C(F)(F)F)c2)CC1	0.0	-3.2	2.8	0.4	-2.3	-3.8
CSCc1nc2scc(-c3ccccc3)c2c(=O)[nH]1	-0.4	-1.4	-2.4	1.4	-1.3	-12.1
COc1ccc(OC2C(=O)N(c3cc(C)ccc3C)C2c2ccc(OC)c(OC)c2)cc1 (centres undefined)	0.8	2.1	-2.2	2.2	-1.9	50.6*
Cc1ccc(NC(=O)c2cc(NC(=O)c3ccccc3C(=O)O)ccc2N2CCCCC2)cc1	0.6	-0.8	-2.2	-1.3	-13.5	8.3
COC(=O)C1C2CC3c4[nH]c5cc(OC)ccc5c4CCN3CC2CC(OC(=O)CC(C)=O)C1OC (centres undefined)	1.4	45.9*	-5.4	14.7	-76.3	-22.1
O=Nc1c(O)ccc2cc(S(=O)(=O)O)ccc12	5.0	-1.3	4.7	0.5	-4.0	-15.8
COc1ccc(OCC(O)CN2CCc3ccccc3C2)cc1 (centres undefined)	0.5	-7.3	3.3	0.4	-1.6	56.4*
Cc1ccc2nc(/C(C#N)=C\c3ccc([N+](=O)[O-])o3)[nH]c2c1	0.0	-2.5	-0.4	54.9*	-3.8	-97.9
O=C(O)c1ccc2c(c1)S(=O)(=O)c1cc(Cl)ccc1C2=O	0.1	7.3	-3.2	-3.2	1.5	14.5
Cc1onc(-c2c(F)cccc2Cl)c1C(=O)N1CCSCC1	x	x	x	-1.7	x	11.6
O=C(c1ccc(F)cc1)C1CCN(Cc2ccccc2F)CC1	x	x	x	-0.9	x	57.7*
SMILES	C-LANA FP	RTF Ca sens act	Keap1 Nrf2 FP	CRFBP-R2 agonist	Cardiac RTF inh	CRFR2-BP antag
Cc1ccc(S(=O)(=O)NC(C)(C)CSc2nncn2C)cc1	-0.1	-0.7	2.0	-0.5	1.6	-5.5
CCN(CC)c1ccc(/C=N/NC(=O)c2ccc(Br)o2)cc1	0.1	0.0	-2.4	-0.8	-5.2	-9.6
CCC(C)[C@H](NC(=O)N1CCC(C)CC1)C(=O)OC (some centres undefined)	-1.0	43.5*	0.0	1.4	-7.5	6.4
O=C(NCc1cccc(F)c1)c1cccc2c1C(=O)c1ccc(N3CCC(Cc4ccccc4)CC3)cc1S2(=O)=O	16.6	177.8*	6.4	74.8*	-220.8	-44.8
CCCCC1CCC(/C(N)=N/O)CC1 (centres undefined)	0.8	2.4	1.8	0.7	-5.0	-0.6
O=c1c2cc(Br)ccc2nc(-c2cccc(C(F)(F)F)c2)n1O	0.0	-0.7	-1.6	148.4*	-11.3	33.0
COc1ccc(NC(=O)C(Sc2ccccc2)c2ccccc2)c(OC)c1 (centres undefined)	2.8	1.8	-7.2	2.4	-0.2	51.1*
CC12CC3CC(C)(C1)CC(C(=O)NNC(=O)c1ccncc1)(C3)C2	-0.5	0.3	-4.9	0.2	0.5	66.2*
CSc1ccc(CCNC(=O)c2ccc(CS(=O)Cc3ccc(Cl)cc3)o2)cc1 (centres undefined)	0.3	-1.1	-5.7	2.3	-1.5	79.5*
COc1cc([N+](=O)[O-])ccc1N/C=C/C(=O)c1cccs1	-10.4	287.5*	0.6	83.9*	-492.7	-116.9
CNC(=O)c1ccccc1Sc1ccccc1C#N	0.6	6.4	-0.1	-1.6	-4.2	7.4
NC(=O)c1ccc(NC(=O)C2COc3ccccc3O2)cc1 (centres undefined)	x	-0.8	69.5*	-1.1	-2.9	2.5
CC(NC(=O)COC(=O)c1ccc([N+](=O)[O-])o1)c1ccccc1 (centres undefined)	108.3*	3.9	0.5	-3.4	0.2	-2.5
Cc1ccc([C@@H]2CC=C(C(=O)O)[C@H](c3ccc(C(C)(C)C)cc3)N2S(=O)(=O)c2ccc(C)cc2)cc1	0.4	-7.0	-6.8	9.7	-7.0	24.8
COc1ccc(C(CNC(=O)c2oc3cc(C)c(Cl)cc3c2C)N2CCCCC2)cc1 (centres undefined)	1.1	-6.2	1.1	1.1	-1.7	-8.4
CCN(CC)c1ccc2c(c1)oc(=O)c1c(Cl)cc(=O)oc12	6.2	199.9*	-1.9	222.9*	-270.3	-202.6
CC1=NOC(=O)/C1=C\c1ccc(-c2ccc(Br)cc2)o1	2.3	3.8	-0.9	69.5*	-5.7	-26.5
COc1ccc(Nc2cc3n(c(=O)n2)CCc2cc(OC)c(OC)cc2-3)cc1	-2.2	-3.4	-3.5	0.8	-2.9	32.4

Assay outcomes: PubChem BioAssay, several laboratories
